# Bioassay records deposited in PubChem by The Scripps Research Institute Molecular Screening Center.
# ssDAF12 agonist: activators of S. stercoralis DAF-12 nuclear receptor. HEK293 ssDAF-12/GRIP1 lit1-tk-luc reporter, luminescence; % of 3 µM dafachronic acid response. 1% of 370,000 active. activation, % at 6.8 µM;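 active means activation above the mean over all tested compounds plus 3 SD, cut at about 0.9% in these data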;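 further: 0% = DMSO-only wells and 100% = 3 µM delta7-dafachronic acid wells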
# SMARCA2 activ: activators of SMARCA2 function; MG213 cells, MMTV-luciferase reporter, dexamethasone, overnight; activation, % at 9.1 µM; 1% of 370,000 active; in the data active means activation above about 7.8%;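 further: 0% = vehicle wells and 100% = reference activator wells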
# hcDAF12 agonist: H. contortus DAF-12 activation, primary screen; AID 652067; 1.4% of 370,000 active; HEK293 hcDAF-12 lit1-tk-luc reporter, luminescence; 0% DMSO, 100% Δ7-dafachronic acid; activation, % at 6.8 µM;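 active means activation above the mean of all tested compounds plus 3 SD, cut at about 5.5% in these data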;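 further: 100% = response to 3 µM Δ7-dafachronic acid high control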
# DAX1 inh-1: DAX1 (NR0B1) inhibition, primary screen | HEK293T StAR-luciferase reporter, SF-1/DAX-1 repression relief | inhibition, % at 6.8 µM | 1.1% of 370,000 active;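 active means inhibition above the mean over all tested compounds plus 3 SD, cut at about 3.6% in these data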;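 further: 0% = DAX-1 cells with DMSO and 100% = cells lacking DAX-1 with DMSO; higher inhibition means more luminescence from relief of DAX-1 repression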
# hgDAF12 agonist: agonists of H. glycines DAF-12 nuclear receptor | HEK293 GAL4-hgDAF12 UAS-luciferase reporter, agonist luminescence; normalized to butyrate control | activation, % at 6.8 µM | 1.8% of 370,000 active;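 active means activation above a cutoff set at the mean of all screened compounds plus 3 SD, cut at about 10% in these data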;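 further: 0% = DMSO wells and 100% = sodium butyrate wells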
# DAX1 inh-2: inhibits human nuclear receptor DAX1 | P51843 | HEK293 Gal4-DAX1 luciferase reporter, luminescence | inhibition, % at 6.75 µM | 0.99% of 340,000 active | AID 504766;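 active means inhibition above the mean over all tested compounds plus 3 SD, cut at about 4.2% in these data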;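 further: 0% = DAX1-transfected cells with DMSO and 100% = empty-vector control cells with DMSO; inhibition shows as a rise in luminescence from relieved DAX1 repression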
# Target sequence (P51843 207-470 limits assumed): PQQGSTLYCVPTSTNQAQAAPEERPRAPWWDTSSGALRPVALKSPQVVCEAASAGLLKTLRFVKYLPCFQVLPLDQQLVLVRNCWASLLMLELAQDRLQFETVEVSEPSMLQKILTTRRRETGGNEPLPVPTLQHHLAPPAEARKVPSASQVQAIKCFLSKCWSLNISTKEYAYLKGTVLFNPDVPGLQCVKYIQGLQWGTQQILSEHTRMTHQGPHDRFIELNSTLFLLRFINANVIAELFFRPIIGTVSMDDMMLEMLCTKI
# hgDAF12 ag: confirmation of H. glycines DAF-12 agonists; 80% of 3,300 active; HEK293 GAL4-hgDAF12 luciferase reporter, agonist mode; percent of butyrate response; activation, % at 6.8 µM; shares compounds with hgDAF12 agonist;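 active means mean activation over triplicate wells above the hit cutoff derived from the earlier primary screen, cut at about 11% in these data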;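 further: 0% = DMSO low control and 100% = 2 mM sodium butyrate high control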
# LXR ag 2: counter-screen for DAF-12 agonists: agonists of human LXR-beta; shares compounds with hgDAF12 agonist; HEK293 Gal4-LXR luciferase reporter, 24 h; activation, % at 6.8 µM; 3,300 tested, under 10 active; AID 743051;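 active means mean activation of the triplicate above a set limit carried over from the primary screen, none filed active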
# Starred values were filed as active, the others as inactive; x = no result given. Rows were chosen to be rich in hits. Some 4.8% of all compounds tested hit in one or more screens of this group.
SMILES,ssDAF12 agonist,SMARCA2 activ,hcDAF12 agonist,DAX1 inh-1,hgDAF12 agonist,DAX1 inh-2,hgDAF12 ag,LXR ag 2
O=C(NC1CCCCN(Cc2ccc(Cl)cc2)C1=O)C(c1ccccc1)c1ccccc1 (configuration not stated),-1,0,-2,-1,1,x,x,x
O=C(Nc1ccc([N+](=O)[O-])cc1)Nc1ccc2c(c1)OCCO2,0,3,3,0,17*,3,20*,1
Cc1cc(NC(=O)c2cc(C3CC3)on2)no1,0,0,0,3,15*,1,7,0
O=C(Nc1cccc(Cl)c1Cl)c1csc([C@H]2C[C@H](O)[C@@H](CO)O2)n1,0,1,5,2,15*,x,13*,1
COC(=O)[C@H](CC1(c2cn(S(=O)(=O)CC[Si](C)(C)C)c3ccccc23)C(=O)Nc2ccccc21)NC(=O)OC(C)(C)C (some centres not stated),-1,x,4,x,1,x,x,x
CCc1ccc(NC(=O)CSc2ccccn2)cc1,-1,7,3,1,14*,2,6,0
COC(=O)[C@@H](NC(=O)c1ccccc1OC1CCN(S(C)(=O)=O)CC1)C(C)C,-2,-1,-1,-1,0,-1,x,x
C/C(=N\NC(=O)c1cccc(Cl)c1)c1cccc(NC(=O)c2ccco2)c1,0,6,2,1,7,4,x,x
C/C(=N/O)c1cccc(N2Cc3ccccc3C2)c1,-1,2,2,0,2,-1,x,x
CS(=O)(=O)c1ccc2nc(NC(=O)c3cccs3)sc2c1,1,4,6.3*,4.0*,15*,-2,16*,1
C#CCCN([C@@H](CC(C)C)C(=O)OC)S(=O)(=O)c1ccccc1Br,-1,-6,-1,0,0,x,x,x
Cc1cnc(NC(=O)c2cncc(Br)c2)s1,0,5,2,2,19*,3,16*,1
COC(=O)[C@]12C[C@H](CC(=O)N3CCC(c4ccccc4)CC3)C(=O)N(CCc3ccc(OC)c(OC)c3)C1=C[C@H](COCc1ccccc1)O[C@@H]2C,-1,-3,-2,-1,2,x,x,x
CC(=O)Nc1ccc(C(=O)OCc2ccc(F)cc2Cl)cc1,-2,-5,1,0,24*,-1,-1,0
c1ccc(CNc2ncnc3c2cnn3-c2ccccc2)cc1,-2,4,-1,1,7,0,x,x
NNC(=O)c1cccc(COc2ccc(Br)cc2)c1,-1,1,4,3.7*,19*,-4,22*,1
Cc1ccc(C(=O)N/N=C\c2cccn2C)cn1,-1,0,0,0,2,1,x,x
Cc1noc(C)c1NC(=O)N(C)C[C@H]1OCCCC[C@@H](C)Oc2ccc(NC(=O)c3ccccc3)cc2C(=O)N([C@H](C)CO)C[C@@H]1C,-1,3,-1,0,0,1,x,x
O=S(=O)(c1ccccc1F)n1c(CN2CCOCC2)nc2ccccc21,0,6,0,0,2,x,x,x
COc1ccc2c(c1)CC/C2=N\OC(=O)c1cccc(C)c1,0,5,2,2,14*,2,17*,1
CC(=O)Nc1cccc(NC(=O)c2ccc(COc3ccccc3)cc2)c1,0,7,3,2,13*,1,17*,1
COC(=O)C1=C(C)N(Cc2ccccc2C(F)(F)F)C(=NCc2ccc(OC)cc2)NC1c1cccc(Cl)c1 (configuration not stated),0,-3,-1,1,-1,x,x,x
COc1ccc(/C=N/Nc2ccccn2)cc1O,0,5,4,2,17*,3,12*,0
O=C1N(CC[C@@H](O)c2ccccc2)CCC12CCC(c1ccccc1)CC2 (some centres not stated),-1,x,-3,x,0,x,x,x
O=C(N/N=C/c1ccccn1)c1ccccc1,-1,4,4,2,8,-1,x,x
SMILES,ssDAF12 agonist,SMARCA2 activ,hcDAF12 agonist,DAX1 inh-1,hgDAF12 agonist,DAX1 inh-2,hgDAF12 ag,LXR ag 2
CNC(=O)Nc1ccc(Cl)cc1,0,6,0,0,0,0,x,x
COC(=O)C1=C(C)N(C)C(=NCc2ccccc2)NC1c1ccc(F)cc1 (configuration not stated),0,-6,0,0,2,x,x,x
Clc1cccc(Cc2c(C3CCCCC3)nc3ccc(Cl)cn23)c1,-1,-4,-1,-1,2,x,x,x
CC(C)=CC(=O)Nc1ccc(Cl)cc1,1.7*,7,2,3,19*,1,12*,1
O=C(Nc1nccs1)c1ccc(-c2ccc(F)cc2)o1,1,3,2,3,17*,1,14*,1
CCOC(=O)CSc1nc2cc3c(cc2cc1C#N)OCCO3,0,3,4,3,17*,12*,12*,1
O=C(Nc1ccc2ccccc2c1)C1CC2CCC1C2 (configuration not stated),0,x,3,x,15*,x,12*,1
O=C(c1ccccc1)c1cc(F)c(N2CCOCC2)cc1Cl,-1,1,-3,-1,2,-1,x,x
Cc1ccccc1Cn1cc(COC(=O)NCCc2c[nH]c3ccccc23)nn1,-1,2,-2,-1,-1,x,x,x
c1ccc(C2Oc3ccccc3C3CC(c4cccs4)=NN32)cc1 (configuration not stated),1,-1,6,1,16*,2,10,0
N#Cc1cccc(NC(=O)CSc2nnc(-c3n[nH]c4ccccc34)o2)c1,0,-2,1,-1,15*,1,10,0
CCC(=O)N1CCc2cc(Br)c(S(=O)(=O)NCc3ccccc3OC)cc21,-1,3,-1,-1,4,x,x,x
CSc1nc(-c2ccc(N(C)C)cc2)c(C#N)c(=O)n1C,0,2,2,2,14*,1,6,0
N/C(=N\OC(=O)c1cccc([N+](=O)[O-])c1)c1ccccn1,0.9*,4,5.8*,1,15*,4,13*,1
O=C(N[C@@H](Cc1ccccc1)C(=O)N1CCC2CCN(S(=O)(=O)c3ccccc3)CC21)[C@@H]1CCCN1 (some centres not stated),-1,-3,-2,2,1,x,x,x
COc1ccc(NC(=O)c2cc3ccccc3[nH]2)cc1,0,2,2,2,17*,6.1*,13*,1
COc1ccc(NC(=O)c2ccccc2NC(=O)C2CCCCC2C(=O)O)cc1 (configuration not stated),0,4,5,2,14*,3,3,0
